{
  "source": "PubChem BioAssay AID504339",
  "about": "(National Center for Advancing Translational Sciences (NCATS), 2011)",
  "note": "Screen size: about 390,000 compounds; about 17,000 (4.4%) were called active. Another 8% or so got no clear call; they are omitted. The call rests on the fitted dose curve; in most records, active means well fitted inhibition curve with a large enough effect; inconclusive means small, poorly fitted or top-dose-only effect; inactive means no such curve, though single readings can be large or run the other way. This excerpt belongs to a sample that is enriched for actives. On the % scale 0 is the no-effect control and ±100 the full control effect; potency means the concentration at half of the fitted maximal effect.",
  "data": [
    {"target": "Lysine-specific demethylase 4A (Homo sapiens) (UniProt O75164)", "sequence (O75164 whole entry, looked up, the tested form may be a part)": "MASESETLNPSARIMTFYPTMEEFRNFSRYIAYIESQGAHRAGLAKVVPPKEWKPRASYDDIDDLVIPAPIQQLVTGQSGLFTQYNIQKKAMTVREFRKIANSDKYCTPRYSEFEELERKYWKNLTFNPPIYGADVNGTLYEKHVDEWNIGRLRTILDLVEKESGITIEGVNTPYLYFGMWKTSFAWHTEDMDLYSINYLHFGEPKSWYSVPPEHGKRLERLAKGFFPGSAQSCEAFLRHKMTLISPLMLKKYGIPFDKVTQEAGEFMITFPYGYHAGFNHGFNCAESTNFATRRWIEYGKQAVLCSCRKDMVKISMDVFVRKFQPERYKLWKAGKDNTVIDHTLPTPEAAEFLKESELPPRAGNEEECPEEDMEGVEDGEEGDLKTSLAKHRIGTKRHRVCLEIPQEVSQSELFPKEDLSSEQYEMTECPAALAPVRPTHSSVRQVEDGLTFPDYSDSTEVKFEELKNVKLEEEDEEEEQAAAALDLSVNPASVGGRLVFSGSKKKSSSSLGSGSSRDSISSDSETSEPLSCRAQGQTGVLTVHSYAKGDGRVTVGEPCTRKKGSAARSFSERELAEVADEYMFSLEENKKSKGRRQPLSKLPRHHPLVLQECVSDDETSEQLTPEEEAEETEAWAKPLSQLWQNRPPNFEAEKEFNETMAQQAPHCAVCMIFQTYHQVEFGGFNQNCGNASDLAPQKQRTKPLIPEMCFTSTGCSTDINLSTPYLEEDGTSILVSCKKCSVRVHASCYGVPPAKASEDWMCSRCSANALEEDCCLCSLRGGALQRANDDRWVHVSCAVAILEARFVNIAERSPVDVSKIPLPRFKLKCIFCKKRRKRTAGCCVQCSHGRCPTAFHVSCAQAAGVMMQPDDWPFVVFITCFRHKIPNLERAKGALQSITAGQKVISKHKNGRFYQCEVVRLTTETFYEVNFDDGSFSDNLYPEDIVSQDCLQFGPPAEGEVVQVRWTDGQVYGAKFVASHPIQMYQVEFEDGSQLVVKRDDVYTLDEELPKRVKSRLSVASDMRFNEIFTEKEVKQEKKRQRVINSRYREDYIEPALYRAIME", "experiment": "qHTS Assay for Inhibitors of JMJD2A-Tudor Domain; further: nearly all actives have a fitted effect of over 50% in size", "settings": "AlphaScreen JMJD2A-Tudor / H3K4me3 peptide binding; series mostly up to 114 µM; activity change, negative = inhibition: at the top concentration", "values": [
      {"smiles": "O=S(=O)(c1cccc(C(F)(F)F)c1)N1CCN(c2nc(-c3cccs3)nc3ccccc23)CC1", "activity change, negative = inhibition": "-23.4% (inactive)"},
      {"smiles": "COc1ccc2c(c1)c(=O)c(S(=O)(=O)c1ccc(F)cc1)cn2CC(=O)Nc1ccc(C)cc1C", "activity change, negative = inhibition": "-15.6% (inactive)"},
      {"smiles": "Cc1ccccc1CN1CCC(CNC(=O)c2cc3ccc4cccnc4c3[nH]2)CC1", "activity change, negative = inhibition": "-27.2% (inactive)"},
      {"smiles": "COc1ccc(-c2onc(C)c2C)cc1S(=O)(=O)NCc1cccs1", "activity change, negative = inhibition": "-8.44% (inactive)"},
      {"smiles": "COc1ccc(C/C(C)=N/NC(=O)c2ccncc2)cc1", "Potency": "10 µM (active)"},
      {"smiles": "CN(C)c1cc[n+](Cc2ccccc2)cc1", "activity change, negative = inhibition": "7.22% (inactive)"},
      {"smiles": "Cc1ccc2oc(C(=O)Nc3ccc(S(=O)(=O)N4CCCCCC4)cc3)cc(=O)c2c1", "activity change, negative = inhibition": "-14.2% (inactive)"},
      {"smiles": "CCCCNC(=O)C1CCC(=O)N1CCc1ccccc1", "note": "(configuration not stated)", "activity change, negative = inhibition": "-11.4% (inactive)"},
      {"smiles": "COc1cc(C2C3=C(CCCC3=O)OC3=C2C(=O)CCC3)ccc1OCC(=O)Nc1ccccc1", "activity change, negative = inhibition": "-19.2% (inactive)"},
      {"smiles": "CS(=O)(=O)c1ccc2c(c1)SC1=NC(=O)/C(=C/c3ccco3)C(=N)N12", "activity change, negative = inhibition": "-34% (inactive)"},
      {"smiles": "CSC1=N/C(=C\\C=C\\c2cccs2)C(=O)S1", "Potency": "12.6 µM (active)"},
      {"smiles": "CC(=O)N1c2ccccc2N(Cc2ccc([N+](=O)[O-])cc2)C(=O)C1(C)C", "activity change, negative = inhibition": "-30.2% (inactive)"},
      {"smiles": "C#CCOc1ccc(C2CC(=O)Nc3c2c(C)nn3-c2nc(C)cc(C)n2)cc1", "note": "(configuration not stated)", "activity change, negative = inhibition": "-27.2% (inactive)"},
      {"smiles": "Cc1cccc(N=Nc2c(C)[nH]n(-c3ccccc3)c2=O)c1", "Potency": "11.2 µM (active)"},
      {"smiles": "Cc1nc(CNc2ncnc3ccc(-c4ccc5c(c4)OCO5)cc23)cs1", "Potency": "79.4 µM (active)"},
      {"smiles": "CCOc1ccccc1C(=O)NCC(c1ccc(N(C)C)cc1)N1CCCC1", "note": "(configuration not stated)", "activity change, negative = inhibition": "-27.5% (inactive)"},
      {"smiles": "CN(C(=O)CSc1nnc(NC(=O)Nc2ccccc2)s1)c1ccccc1", "activity change, negative = inhibition": "-10.4% (inactive)"},
      {"smiles": "CSc1ccccc1-c1nnc(NC(=O)c2ccc3c(c2)OCCO3)o1", "activity change, negative = inhibition": "-12% (inactive)"},
      {"smiles": "COc1ccc(NC(=O)C2C3C=CC(C3)C2C(=O)NCc2ccccn2)c(OC)c1", "note": "(configuration not stated)", "Potency": "50.1 µM (active)"},
      {"smiles": "O=C(Nc1ccc(OC(F)(F)F)cc1)C1CCCN(S(=O)(=O)c2ccc(Br)s2)C1", "note": "(configuration not stated)", "activity change, negative = inhibition": "-1.71% (inactive)"},
      {"smiles": "Nn1c(SCC(=O)Nc2nccs2)nnc1-c1ccco1", "activity change, negative = inhibition": "-21.4% (inactive)"},
      {"smiles": "C=CCNC(=S)N/N=C/c1ccc(C)s1", "activity change, negative = inhibition": "-23.5% (inactive)"},
      {"smiles": "O=C1c2ccccc2C(=O)c2c1cccc2N1CCN(Cc2ccccc2)CC1", "Potency": "14.1 µM (active)"},
      {"smiles": "CCc1ccc(CNC(=O)c2ccc(CS(=O)c3ccc(Br)cc3)o2)cc1", "note": "(configuration not stated)", "activity change, negative = inhibition": "-2.68% (inactive)"},
      {"smiles": "O=C(CCC1CCCN(C(=O)Cc2ccc(F)cc2)C1)N1CCN(c2ccccn2)CC1", "note": "(configuration not stated)", "activity change, negative = inhibition": "2.46% (inactive)"},
      {"smiles": "CCOC(=O)c1ccc(NC2=CC(c3ccc(OCC)cc3)N(c3ccc(C(=O)OCC)cc3)C2=O)cc1", "note": "(configuration not stated)", "activity change, negative = inhibition": "-13.4% (inactive)"},
      {"smiles": "CCOc1cc(C(=O)Nc2nnc3n2CCS3)cc(OCC)c1OCC", "activity change, negative = inhibition": "-10.6% (inactive)"}
    ]}
  ]
}
